Potency and outcome data for 14 molecules are collected here from PubChem BioAssay (Tox21).

Where “and” joins values, the source holds several entries; their conditions need not be identical. Identical values can stand only once. Unmarked numbers belong to inactive results. Records with an inconclusive call do not appear. Calls of active or inactive are those of the source. Unless noted, the call rests on the fitted dose curve; in most records, active means well fitted curve in the direction sought with a large enough effect in the repeat runs; inconclusive means weak or mixed curves; inactive means no such curve, though single readings can be large; an effect the other way counts as inactive or inconclusive.

Assay [1] can be described thus: qHTS assay to identify small molecule antagonists of the androgen receptor (AR) signaling pathway using the MDA cell line in the presence of 0.5 nM R1881 - cell viability counter screen (AID 1259242). Further: nearly all actives have a fitted effect of over 45% in size. Further: potency means the concentration at half of the fitted maximal effect. The gist of the method:
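Counter screen for cytotoxicity run in the same wells as the AR antagonist reporter screen: MDA-kb2 cells were treated 16 hr with test compounds and 0.5 nM R1881, then live-cell protease activity was measured by fluorescence.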
(qHTS replaces the single test concentration by a dilution series.)

Assay [2] has as its target Estrogen receptor (Homo sapiens) (UniProt P03372). Nature of the assay: qHTS assay to identify small molecule antagonists of the estrogen receptor alpha (ER-alpha) signaling pathway using the BG1 cell line in the presence of 0.1 nM 17-beta-estradiol (AID 1259244). Further: nearly all actives have a fitted effect of over 50% in size. Further: potency means the concentration at half of the fitted maximal effect. The gist of the method:
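Cells: VM7Luc4E2, endogenous ER-alpha, 4x ERE-luc stable. Pre-culture 5 d, phenol red-free, charcoal-stripped FBS. Plated 24 h, compound + E2 0.1 nM final, 22 h 37C/5% CO2. Readout ONE-Glo luminescence.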

The nature of assay [3]: qHTS assay to identify small molecule agonists of the sonic hedgehog signaling (Shh) pathway - cell viability counter screen (AID 1259366). Further: nearly all actives have a fitted effect of over 50% in size. Further: potency means the concentration at half of the fitted maximal effect. The method in brief:
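Fluorescence from CellTiter-Fluor reports live cells in this counter screen. NIH/3T3-derived Gli1-Luc reporter cells receive test compounds for 24hr at 37C; reagent goes in at 23hr.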

The nature of assay [4]: qHTS assay to identify small molecule antagonists of the sonic hedgehog signaling (Shh) pathway - cell viability counter screen (AID 1259367). Further: nearly all actives have a fitted effect of over 55% in size. Further: potency means the concentration at half of the fitted maximal effect. The method in brief:
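NIH/3T3-derived Gli1-Luc reporter cells (2,000 per well) rested 4 hr at 37 C, then received DMSO compounds plus conditioned medium. After 23 hr of treatment, CellTiter-Fluor was added for 1 hr at 37C and fluorescence read.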

A short description of assay [5]: qHTS assay to identify small molecule agonists of the sonic hedgehog signaling (Shh) pathway (AID 1259368; calls by dose curve;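 further: NIH/3T3-derived 3T3Gli1-Luc cells carrying a stable Gli1-driven firefly luciferase reporter; series mostly up to about 92 µM; nearly all actives have a fitted effect of over 15% in size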). The method in brief: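 3T3Gli1-Luc (NIH/3T3 clone, stable Gli1-Luc); 4 hr pre-incubation, then cpd in DMSO 24 hr, 37 C/5% CO2; luciferase reagent 30 min RT; luminescence.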
Assay [6] in a line: qHTS assay to identify small molecule antagonists of the sonic hedgehog signaling (Shh) pathway (AID 1259369; calls by dose curve; further: nearly all actives have a fitted effect of over 45% in size; further: potency means the concentration at half of the fitted maximal effect). The gist of the method: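 3T3Gli1-Luc, conditioned-medium-stimulated, 24hr cpd, 37C/5% CO2; Gli1-driven firefly Luc luminescence after 30min RT with luciferase reagent. Cells plated 4hr before cpd.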
Assay [7] concerns the target Estrogen receptor beta (Homo sapiens) (UniProt Q92731). Nature of the assay: qHTS assay to identify small molecule antagonists of the estrogen receptor beta (ER-beta) signaling pathway (AID 1259378; active means well fitted inhibition curve with a large enough effect in the signal ratio in the repeat runs, not every such curve was filed as active; the % refers to the signal ratio; further: potency means the concentration at half of the fitted maximal effect). The gist of the method: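 ER-beta-UAS-bla HEK293T (GripTite) cells in 2% charcoal-stripped FBS medium were preincubated 6 hr at 37C, dosed with compound, then stimulated with 1 nM E2 (final) for 16 hr; beta-lactamase reporter read by B/G FRET fluorescence after 2 hr substrate loading.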

Assay [8] can be described thus: qHTS assay to identify small molecule antagonists of the estrogen receptor beta (ER-beta) signaling pathway - cell viability counter screen (AID 1259382). Further: nearly all actives have a fitted effect of over 55% in size. Further: potency means the concentration at half of the fitted maximal effect. The method in brief:
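Cells: ER-beta-UAS-bla HEK293T, 2,000/well, 2% CS-FBS, 6 hr settle. Cpd + E2 (1nM final), 16 hr, 37C/5% CO2. Bla FRET substrate 2 hr RT, then CellTiter-Glo 30 min RT, luminescence.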

The target of assay [9] is Estrogen receptor (Homo sapiens) (UniProt P03372). Nature of the assay: qHTS assay to identify small molecule agonists of the estrogen receptor alpha (ER-alpha) signaling pathway in the presence of an antagonist (AID 1259383; calls by dose curve; further: top concentration of the series differs between compounds; nearly all actives have a fitted effect of over 15% in size). The method in brief:
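VM7Luc4E2, endog. ER-alpha + 4×ERE-luc; charcoal-stripped FBS, phenol red-free, 5 d; 24hr plating; +10.0nM ICI-182,780 (final); cpds 15 conc, 22hr, 37C/5% CO2; ONE-Glo luminescence.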

A short description of assay [10]: qHTS assay to identify small molecule agonists of the estrogen receptor alpha (ER-alpha) signaling pathway in the presence of an antagonist - cell viability counter screen (AID 1259386).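 Further: cells exposed to compounds for 22 h at 37 °C before the viability read; nearly all actives have a fitted effect of over 30% in size.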 Further: potency means the concentration at half of the fitted maximal effect. The method in brief: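 VM7Luc4E2, stripped-serum pre-culture 5 d; 24hr plating; +ICI-182,780 10.0nM final; cpds 15 conc, 22hr, 37C/5% CO2; CellTiter-Fluor added at 21hr, fluorescence 1hr later.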

The nature of assay [11]: qHTS assay to identify small molecule phospholipidosis (PLD) inducers (AID 1259344; active means well fitted curve in the direction sought with a large enough effect; an effect the other way counts as inactive or inconclusive). The method in brief:
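HepG2 cells on collagen I, attached 4 h at 37 C, were co-treated with compound and LipidTOX Red dye for 24 h at 37 C, then fixed with paraformaldehyde plus Hoechst 33342 and imaged by high-content microscopy for phospholipid accumulation.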

Assay [12] is described as follows: qHTS assay to identify small molecule HDAC inhibitors (AID 1259364). Further: top concentration of the series differs between compounds; nearly all actives have a fitted effect of over 45% in size. The gist of the method:
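Luminescence from a cell-permeant luminogenic class I/II HDAC substrate reports endogenous deacetylase activity in intact HCT-116 cells treated with compounds for 2 h.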

Assay [13] in a line: qHTS assay to identify small molecule HDAC inhibitors - cell viability counter screen (AID 1259365). Further: series mostly up to about 92 µM; nearly all actives have a fitted effect of over 50% in size. The method in brief:
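To flag cytotoxic hits, 1,500 wild-type HCT-116 cells per well, plated the day before, receive test compounds for 2hr at 37 C before CellTiter-Glo reagent and a luminescence read.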

Assay [14] is described as follows: qHTS assay to identify small molecule agonists of the estrogen receptor beta (ER-beta) signaling pathway - cell viability counter screen (AID 1259380). Further: nearly all actives have a fitted effect of over 30% in size. Further: potency means the concentration at half of the fitted maximal effect. The method in brief: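 HEK293T ER-beta-UAS-bla; 2% CS-FBS; 6 hr pre-plate, 16 hr cpd at 37C/5% CO2; LiveBLAzer read first, then CellTiter-Glo 30 min RT, luminescence.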
The nature of assay [15]: qHTS assay to identify small molecule agonists or antagonists of the thyroid stimulating hormone receptor (TSHR) signaling pathway - wild type cell line counter screen (AID 1259384; calls by dose curve). The gist of the method:
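Wild-type HEK293 cells were plated 18 h at 37 C/5% CO2, pin-dosed with compound plus Ro20-1724 medium, held 30 min at room temperature, then given cAMP-d2 and anti-cAMP-cryptate; fluorescence was read after 1 h. Fifteen concentrations, triplicate.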

Assay [16] is described as follows: qHTS assay to identify small molecule agonists of the androgen receptor (AR) signaling pathway in the presence of an antagonist - cell viability counter screen (AID 1259379). Further: nearly all actives have a fitted effect of over 25% in size. Further: potency means the concentration at half of the fitted maximal effect. The gist of the method:
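Cells: MDA-kb2 (MMTV-luc, AR and GR elements), 3,000/well, 5 hr settle. Added: nilutamide 3.0uM final, then compounds (15 conc.). Incubation: 16 hr, 37C, no CO2. Read-out: CellTiter-Fluor, 1 hr, fluorescence.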

In assay [17] the target is Thyrotropin receptor (Homo sapiens) (UniProt P16473). Nature of the assay: qHTS assay to identify small molecule antagonists of the thyroid stimulating hormone receptor (TSHR) signaling pathway (AID 1259385; calls by dose curve; further: nearly all actives have a fitted effect of over 20% in size; further: potency means the concentration at half of the fitted maximal effect). The method in brief:
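TSHR-HEK293 cells were plated and held 18 h at 37C/5% CO2, then given compound plus Ro20-1724 and stimulated with TSH at 1.5 ng/mL final. After 30 min at room temperature, cAMP was detected with cAMP-d2/anti-cAMP-cryptate (1 h) by fluorescence.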

For assay [18], the target named is Estrogen receptor beta (Homo sapiens) (UniProt Q92731). Briefly: qHTS assay to identify small molecule agonists of the estrogen receptor beta (ER-beta) signaling pathway (AID 1259377; active means well fitted activation curve with a large enough effect in the signal ratio in the repeat runs, not every such curve was filed as active; the % refers to the signal ratio). The gist of the method: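 Screening used GripTite ER-beta-UAS-bla cells held in 2% charcoal-stripped FBS medium. After overnight (16 hr) compound incubation at 37C, beta-lactamase activity was detected with a FRET substrate by fluorescence.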
Sequence of Estrogen receptor beta (Homo sapiens) (Q92731 whole entry, looked up): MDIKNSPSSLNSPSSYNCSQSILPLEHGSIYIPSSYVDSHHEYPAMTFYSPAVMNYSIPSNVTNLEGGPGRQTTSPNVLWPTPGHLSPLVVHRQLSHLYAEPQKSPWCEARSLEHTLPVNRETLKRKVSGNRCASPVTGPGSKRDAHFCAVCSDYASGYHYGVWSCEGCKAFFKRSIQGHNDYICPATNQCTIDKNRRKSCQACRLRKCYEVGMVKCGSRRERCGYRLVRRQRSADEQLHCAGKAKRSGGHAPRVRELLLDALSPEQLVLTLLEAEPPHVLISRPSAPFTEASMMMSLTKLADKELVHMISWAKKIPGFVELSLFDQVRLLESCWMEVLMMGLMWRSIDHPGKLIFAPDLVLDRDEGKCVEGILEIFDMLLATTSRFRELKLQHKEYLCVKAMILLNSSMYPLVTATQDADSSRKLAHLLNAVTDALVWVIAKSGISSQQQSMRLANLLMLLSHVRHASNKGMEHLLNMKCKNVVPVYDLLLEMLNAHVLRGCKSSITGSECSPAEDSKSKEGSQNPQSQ

Sequence of Estrogen receptor (Homo sapiens) (P03372 whole entry, looked up): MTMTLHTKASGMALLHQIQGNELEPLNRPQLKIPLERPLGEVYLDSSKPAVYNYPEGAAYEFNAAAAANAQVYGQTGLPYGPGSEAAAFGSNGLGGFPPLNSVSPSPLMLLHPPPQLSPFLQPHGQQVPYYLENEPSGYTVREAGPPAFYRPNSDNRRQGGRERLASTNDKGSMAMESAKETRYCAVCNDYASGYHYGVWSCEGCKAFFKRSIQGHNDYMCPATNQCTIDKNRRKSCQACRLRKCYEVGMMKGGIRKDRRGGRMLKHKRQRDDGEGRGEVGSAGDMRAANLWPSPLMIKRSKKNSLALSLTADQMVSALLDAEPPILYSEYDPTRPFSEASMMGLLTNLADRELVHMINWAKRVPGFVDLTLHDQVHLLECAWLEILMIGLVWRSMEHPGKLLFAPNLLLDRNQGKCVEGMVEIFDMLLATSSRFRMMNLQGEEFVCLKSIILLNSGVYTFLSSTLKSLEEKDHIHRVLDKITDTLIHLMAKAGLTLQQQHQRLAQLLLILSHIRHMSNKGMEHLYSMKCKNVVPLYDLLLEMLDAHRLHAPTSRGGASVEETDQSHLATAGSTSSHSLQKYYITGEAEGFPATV
Sequence of Thyrotropin receptor (Homo sapiens) (P16473 whole entry, looked up): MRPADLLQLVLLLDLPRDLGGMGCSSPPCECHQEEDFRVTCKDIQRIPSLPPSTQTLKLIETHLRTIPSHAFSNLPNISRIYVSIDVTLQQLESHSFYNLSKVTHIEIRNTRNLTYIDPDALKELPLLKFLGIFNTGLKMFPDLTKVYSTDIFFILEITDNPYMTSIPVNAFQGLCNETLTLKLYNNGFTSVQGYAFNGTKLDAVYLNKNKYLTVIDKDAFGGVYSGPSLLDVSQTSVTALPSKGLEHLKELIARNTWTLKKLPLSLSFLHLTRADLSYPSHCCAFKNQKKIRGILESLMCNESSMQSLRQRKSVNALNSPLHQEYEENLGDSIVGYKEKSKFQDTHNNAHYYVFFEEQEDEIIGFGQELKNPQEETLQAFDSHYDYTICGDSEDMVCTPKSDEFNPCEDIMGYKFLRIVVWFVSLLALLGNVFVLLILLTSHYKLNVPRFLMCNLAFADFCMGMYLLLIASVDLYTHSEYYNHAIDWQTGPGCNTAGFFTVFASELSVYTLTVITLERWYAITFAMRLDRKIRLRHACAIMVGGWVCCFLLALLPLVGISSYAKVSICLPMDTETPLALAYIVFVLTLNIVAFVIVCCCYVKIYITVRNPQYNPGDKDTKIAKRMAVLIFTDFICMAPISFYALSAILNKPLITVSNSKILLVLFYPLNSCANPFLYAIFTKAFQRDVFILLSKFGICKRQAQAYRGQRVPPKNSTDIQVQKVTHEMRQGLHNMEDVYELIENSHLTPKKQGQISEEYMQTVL

Regarding `C=CC(=O)OCC(O)COc1ccccc1` (stereo not given), the Potency result in assay [1], in assay [2], in assay [4], in assay [5], in assay [6] and in assay [7] was “inactive” each time. Besides, the Potency entry in assay [8], in [9] and in assay [10] was “inactive” each time. Further, in assay [3], the Potency was 27.3 µM (active).
Turning to `Clc1ccc(C(Cn2ccnc2)OCc2ccsc2Cl)c(Cl)c1` (stereo not given), the Potency entry in [1], in assay [11], in assay [12], in assay [13], in assay [5] and in assay [9] was “inactive” each time. In addition, the Potency result in assay [10] is “inactive”. Further, the Potency was 11.9 µM (active) in [6], 10.6 µM (active) in assay [7], 23.7 µM (active) in assay [14] and 29.8 µM (active) in assay [8]. In assay [15], the outcome was inactive.
`C/C=C/C(=O)Oc1c(CCCCCC(C)C)cc([N+](=O)[O-])cc1[N+](=O)[O-]`: the Potency in assay [1] is 15.4 µM (active); in assay [2], 4.33 µM (active); in assay [3], 61.1 µM (active); in assay [4] it was 54.5 µM (active); in assay [6] it was 2.17 µM (active); in [16], 15.4 µM (active). Moreover, the Potency in assay [14] was 30.6 µM (active); in assay [8], 48.6 µM (active). Also, the Potency entry in [12], in assay [5], in assay [9] and in assay [17] was “inactive” throughout. The result in assay [15] was inactive.
In the case of `Cc1cccc(Br)c1`, the Potency entry in assay [1], in assay [12], in [13], in assay [3], in assay [5] and in assay [16] was “inactive” each time. Further, the Potency entry in assay [17] and in assay [10] was “inactive” throughout. For the same molecule, the Potency in assay [6] and in assay [14] was 27.4 µM (active) throughout. The call in assay [15] was inactive.
Consider `O=C(O)CC(=O)O`, for which the Potency entry in assay [1], in assay [12], in assay [13], in [3], in assay [4] and in [5] was “inactive” throughout. Further, the Potency entry in assay [18], in [7], in assay [16], in assay [14], in assay [8] and in assay [17] was “inactive” in each case. Further, the Potency entry in assay [10] was “inactive”. The molecule was called inactive in assay [15].
On to `CCCCC(CC)COC(=O)c1ccc(O)cc1` (stereo not given), for which the Potency result in assay [1], in assay [12], in assay [3], in [5], in [18] and in [16] was “inactive” in each case. Further, the Potency result in [17] was “inactive”. The Potency is 54.3 µM (active) in [4]; 43.3 µM (active) in assay [6]; 21.6 µM (active) and 21.7 µM (active) in assay [7]; 61.1 µM (active) in [14]; 68.6 µM (active) in assay [8]. For the same molecule, the molecule was called inactive in [15].
With `CCN(CC)c1ccc(N)cc1`, the Potency in [1] is 17.7 µM (active); in assay [3] it was 35.3 µM (active); in assay [6] it was 4.99 µM (active); in assay [16], 19.9 µM (active); in [8] it was 49.9 µM (active); in assay [10], 28.1 µM (active). Also, the Potency entry in assay [12], in assay [13] and in [5] was “inactive” throughout. Besides, in [15], the molecule was called inactive.
As to `[O]=[Zr]`, the Potency entry in assay [1], in [12], in assay [13], in assay [4], in [5] and in assay [6] was “inactive” throughout. Further, the Potency result in assay [16], in [14], in [8] and in assay [17] was “inactive” each time. The outcome in assay [15] was inactive.
As for `COC(=O)NCCC[Si](OC)(OC)OC`, the Potency entry in [1], in assay [12], in [13], in assay [3], in assay [5] and in [6] was “inactive” in each case. In addition, the Potency entry in [7], in [16], in assay [14], in [8], in [17] and in assay [10] was “inactive” in each case. Besides, the molecule was called inactive in assay [15].
Turning to `CNCC[C@H](Oc1cccc2ccccc12)c1cccs1`, the Potency was 26.6 µM (active) in assay [1]; 26.6 µM (active) in [3]; 33.5 µM (active) in assay [4]; 2.37 µM (active) in assay [6]; 29.8 µM (active) in [16]; 16.8 µM (active) in [14]. In addition, the Potency in [8] is 13.3 µM (active). The Potency entry in assay [12], in assay [13], in assay [5], in assay [17] and in [10] was “inactive” each time. The outcome in [15] was inactive.
As to `Cc1nc(Nc2ncc(C(=O)Nc3c(C)cccc3Cl)s2)cc(N2CCN(CCO)CC2)n1`, the Potency entry in assay [1], in assay [12], in assay [13], in assay [5], in [6] and in assay [8] was “inactive” throughout. Moreover, in assay [9], the Potency entry is “inactive”. Moreover, the Potency is 0.075 µM (active) in assay [3], 23.7 µM (active) in assay [7] and 26.6 µM (active) in [17]. Also, the result in assay [15] was inactive.
Take `Cc1c(-c2ccc(O)cc2)n(Cc2ccc(OCCN3CCCCCC3)cc2)c2ccc(O)cc12`: the Potency in [1] is 29.8 µM (active); in assay [3], 13.3 µM (active); in [4] it was 26.6 µM (active); in assay [6], 11.9 µM (active); in [16] it was 29.8 µM (active); in assay [14], 29.8 µM (active). The Potency in assay [8] was 26.6 µM (active). Further, the Potency entry in assay [12], in [5] and in [10] was “inactive” throughout.
Consider `CSc1c(Cl)c(Cl)c(Cl)c(Cl)c1Cl`, for which the Potency result in assay [1], in assay [12], in assay [3], in assay [4], in [5] and in assay [6] was “inactive” in each case. The Potency result in [18], in [7], in [16] and in assay [8] was “inactive” each time. The call in assay [15] was inactive.
Turning to `CCCCCCC(C)Nc1ccc(Nc2ccccc2)cc1` (stereo not given), the Potency result in assay [1], in [12], in [13], in assay [5], in assay [18] and in assay [16] was “inactive” in each case. Also, the Potency is 27.3 µM (active) in assay [6] and 48.6 µM (active) in [7].
